# Results from PubChem BioAssay.
# Active and inactive are the calls of the source.
# Tests used:
# Albumin (Bos taurus) = Albumin (Bos taurus) (UniProt P02769); assay: compounds binding labelled BSA control protein – biochemical, small-molecule microarray, Alexa647 label, 635/667 nm fluorescence, artefact control for SMM control protein annotation, profiling panel (AID 1118); conditions: BSA-A647 binding, fluorescence 635 nm, higher = more signal;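 note: score merges 667 nm emission intensity and signal-to-noise per printed compound spot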
# Albumin (Bos taurus), sequence (P02769 whole entry, looked up): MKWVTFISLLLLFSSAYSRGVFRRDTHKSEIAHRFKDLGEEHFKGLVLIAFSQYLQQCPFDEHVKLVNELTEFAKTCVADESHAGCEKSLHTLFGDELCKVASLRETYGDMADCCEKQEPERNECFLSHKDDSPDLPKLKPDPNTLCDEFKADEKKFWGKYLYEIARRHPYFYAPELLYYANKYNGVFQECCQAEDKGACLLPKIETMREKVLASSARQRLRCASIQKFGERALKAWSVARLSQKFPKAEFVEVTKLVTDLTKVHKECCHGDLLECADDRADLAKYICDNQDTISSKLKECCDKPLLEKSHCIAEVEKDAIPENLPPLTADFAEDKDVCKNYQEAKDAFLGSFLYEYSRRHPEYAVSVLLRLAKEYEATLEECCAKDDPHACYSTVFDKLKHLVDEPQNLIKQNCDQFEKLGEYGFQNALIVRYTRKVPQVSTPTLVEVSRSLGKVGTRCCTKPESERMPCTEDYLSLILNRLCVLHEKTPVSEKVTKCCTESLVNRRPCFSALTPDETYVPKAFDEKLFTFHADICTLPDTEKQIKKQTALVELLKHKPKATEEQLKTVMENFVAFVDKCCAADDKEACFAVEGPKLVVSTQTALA
# [1] = probe aXIP binding to arrayed compounds – biochemical, NeuroSMM set, 635/667 nm fluorescence, primary screen (AID 1119); conditions: small-molecule microarray, higher = more signal, called active from +8 up or from −8 down;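 note: probe is the protein aXip251-270 applied at 1 µg/mL to compound-printed slides; binding of probe to printed compounds measured as 667 nm fluorescence plus signal to noise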
# [2] = probe aNOTCH3 binding on compound microarray – biochemical, small-molecule microarray, 635/667 nm fluorescence, primary screen (AID 1120); conditions: higher = more signal;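 note: probe is a biotin-tagged antibody raised against NOTCH3 rather than NOTCH3 protein; score merges spot fluorescence near 667 nm with spot signal to noise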
# [3] = probe aNOTCH2 binding on compound microarray – biochemical, small-molecule microarray, 635/667 nm fluorescence, primary screen (AID 1121); conditions: higher = more signal;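 note: score merges feature fluorescence read at 667 nm with its signal to noise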
# [4] = biological target: Carbonic anhydrase 2 (Homo sapiens) (UniProt P00918); assay: compounds binding carbonic anhydrase 2 – biochemical, small-molecule microarray, Alexa647-labelled CAII, profiling panel (AID 1122); conditions: CAII-A647 binding fluorescence, higher = more signal
# [5] = COS7 lysate on small-molecule microarray, probe aHis, 635 nm (AID 1123); conditions: COS7 cell lysate, fluorescence, higher = more signal;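 note: z-score combines 667nm fluorescence intensity with signal-to-noise per printed compound spot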
# [6] = probe aLAP1 signal on lysate-treated microarray – cell lysate, small-molecule microarray, COS7 lysate, primary screen (AID 1124); conditions: probe aLAP1, fluorescence, higher = more signal;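 note: lysate comes from COS7 cells expressing LAP1 and is applied at 0.3 µg/mL; score merges spot fluorescence near 667 nm with signal-to-noise over triplicate slides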
# Sam68 (KHDRBS1) = assay: compounds binding KHDRBS1 protein – biochemical, small-molecule microarray, 635 nm fluorescence, primary screen (AID 1125); conditions: higher = more signal;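 note: score merges 667 nm channel intensity with signal to noise over triplicate slides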
# [7] = tested on: Chordin-like protein 2 (CHRDL2); assay: compounds binding chordin-like 2 – biochemical, small-molecule microarray, 635 nm fluorescence, primary screen (AID 1126); conditions: fluorescence 635 nm, higher = more signal;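 note: printed compound slides probed with Chrdl2 protein at 4 µg/mL for 1 h at 4 C; score merges 667 nm emission intensity with signal to noise over three replicate slides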
# [8] = biological target: Concanavalin-A (Canavalia ensiformis) (UniProt P02866); assay: compounds binding concanavalin A lectin – biochemical, small-molecule microarray, Alexa647 label, 635 nm, artefact control for SMM control protein annotation, primary screen (AID 1127); conditions: ConA-A647 binding fluorescence, higher = more signal;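 note: z combines 667 nm emission intensity with signal-to-noise across three replicate slides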
# Concanavalin-A (Canavalia ensiformis), sequence (P02866 whole entry, looked up): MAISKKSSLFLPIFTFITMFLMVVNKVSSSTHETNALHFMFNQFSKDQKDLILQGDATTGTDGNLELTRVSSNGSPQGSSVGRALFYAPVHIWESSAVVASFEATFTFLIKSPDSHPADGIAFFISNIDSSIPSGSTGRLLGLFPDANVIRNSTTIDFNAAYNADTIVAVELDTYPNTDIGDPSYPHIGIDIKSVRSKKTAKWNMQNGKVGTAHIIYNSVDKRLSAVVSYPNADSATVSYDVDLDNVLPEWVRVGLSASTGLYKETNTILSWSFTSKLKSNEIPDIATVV
# [9] = compounds binding Alexa647 anti-His antibody – biochemical, small-molecule microarray, 635 nm fluorescence, artefact control for SMM control protein annotation, primary screen (AID 1128); conditions: higher = more signal;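 note: score merges feature fluorescence with signal-to-noise for each printed compound spot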
# [10] = tested on: Human papillomavirus type 1a E7 protein (residues 1-88); assay: HPV1a E7 small-molecule binders, primary screen, biochemical, small-molecule microarray, residues 1-88, 635 nm (AID 1129); conditions: small-molecule microarray binding, fluorescence 635 nm; higher = more signal
# [11] = biological target: Focal adhesion kinase 1 (Homo sapiens) (UniProt Q05397); assay: PTK2 protein binding on printed compound slides – biochemical, small-molecule microarray, 635/667 nm fluorescence, BSA, DTT, primary screen (AID 1130); conditions: 635 nm fluorescence, higher = more signal;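 note: composite of spot emission at 667 nm and signal to noise over triplicate slides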
# Focal adhesion kinase 1 (Homo sapiens), sequence (Q05397 whole entry, looked up): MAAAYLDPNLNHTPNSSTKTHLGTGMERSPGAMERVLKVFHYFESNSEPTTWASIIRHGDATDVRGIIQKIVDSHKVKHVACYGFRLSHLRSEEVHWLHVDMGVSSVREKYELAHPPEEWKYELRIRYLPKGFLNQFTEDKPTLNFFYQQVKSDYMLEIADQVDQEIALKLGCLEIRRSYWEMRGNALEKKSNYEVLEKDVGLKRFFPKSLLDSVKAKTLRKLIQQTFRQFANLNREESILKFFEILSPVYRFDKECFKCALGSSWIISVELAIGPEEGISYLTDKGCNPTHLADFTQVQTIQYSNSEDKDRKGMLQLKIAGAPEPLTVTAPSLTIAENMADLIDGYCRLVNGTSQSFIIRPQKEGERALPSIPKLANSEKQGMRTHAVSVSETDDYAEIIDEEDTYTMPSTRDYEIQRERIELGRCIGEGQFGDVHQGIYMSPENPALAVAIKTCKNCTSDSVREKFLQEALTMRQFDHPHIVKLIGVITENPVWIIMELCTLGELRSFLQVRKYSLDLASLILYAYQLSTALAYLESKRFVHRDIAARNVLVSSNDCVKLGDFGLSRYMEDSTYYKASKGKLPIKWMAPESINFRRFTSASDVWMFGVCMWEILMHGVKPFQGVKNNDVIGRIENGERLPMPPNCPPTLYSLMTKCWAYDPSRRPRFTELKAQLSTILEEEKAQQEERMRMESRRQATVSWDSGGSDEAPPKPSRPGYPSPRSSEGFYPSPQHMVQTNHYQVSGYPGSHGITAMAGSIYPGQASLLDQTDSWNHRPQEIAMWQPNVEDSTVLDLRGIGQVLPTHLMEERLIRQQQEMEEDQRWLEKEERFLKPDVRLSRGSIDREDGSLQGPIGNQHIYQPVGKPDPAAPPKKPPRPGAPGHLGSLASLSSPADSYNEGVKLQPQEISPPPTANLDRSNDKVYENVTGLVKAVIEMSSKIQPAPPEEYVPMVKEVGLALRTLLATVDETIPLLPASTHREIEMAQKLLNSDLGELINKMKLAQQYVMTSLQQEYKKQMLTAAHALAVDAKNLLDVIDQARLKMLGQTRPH
# [12] = tested on: Fibrinogen (Alexa647-labelled); assay: Alexa647-fibrinogen binding to printed small molecules – biochemical, small-molecule microarray, 635/667 nm fluorescence, artefact control for SMM control-protein annotation, profiling panel (AID 1131); conditions: fibrinogen-A647 binding fluorescence, higher = more signal;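 note: z-score merges 667 nm fluorescence with per-spot signal-to-noise over triplicate slides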
# [13] = biological target: Follistatin (Homo sapiens) (UniProt P19883); assay: FST protein binding to printed compounds – biochemical, small-molecule microarray, 635/667 nm fluorescence, primary screen (AID 1132); conditions: 635 nm fluorescence, higher = more signal
# Follistatin (Homo sapiens), sequence (P19883 whole entry, looked up): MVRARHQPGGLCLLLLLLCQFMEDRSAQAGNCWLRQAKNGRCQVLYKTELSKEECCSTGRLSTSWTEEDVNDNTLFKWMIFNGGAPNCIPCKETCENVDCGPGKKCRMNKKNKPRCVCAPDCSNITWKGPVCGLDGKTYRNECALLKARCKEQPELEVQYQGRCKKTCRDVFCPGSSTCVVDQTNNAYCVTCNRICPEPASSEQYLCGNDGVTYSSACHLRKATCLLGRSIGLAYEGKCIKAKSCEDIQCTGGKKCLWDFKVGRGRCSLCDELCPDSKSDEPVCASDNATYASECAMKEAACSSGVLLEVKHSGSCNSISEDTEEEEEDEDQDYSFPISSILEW
# [14] = biological target: Fibroblast growth factor 2 (Homo sapiens) (UniProt P09038); assay: basic fibroblast growth factor binding to printed compounds – biochemical, small-molecule microarray, 635/667 nm fluorescence, primary screen (AID 1133); conditions: FGF2, fluorescence 635/667, higher = more signal
# Fibroblast growth factor 2 (Homo sapiens), sequence (P09038 whole entry, looked up): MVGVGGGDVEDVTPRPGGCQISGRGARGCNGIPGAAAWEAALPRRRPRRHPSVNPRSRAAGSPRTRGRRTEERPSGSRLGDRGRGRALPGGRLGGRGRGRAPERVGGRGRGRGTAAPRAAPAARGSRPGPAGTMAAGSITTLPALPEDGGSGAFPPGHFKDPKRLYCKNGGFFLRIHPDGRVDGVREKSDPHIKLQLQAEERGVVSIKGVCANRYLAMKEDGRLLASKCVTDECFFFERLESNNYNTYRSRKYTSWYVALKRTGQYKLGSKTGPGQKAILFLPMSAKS
# [15] = JC-1 mitochondrial potential readout, lung cancer cells – cell-based, A549, JC-1 fluorescence, basal, 24 h, 100 nL, profiling panel (AID 1138); conditions: higher = more signal;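 note: A549 lung adenocarcinoma cells under basal conditions with no added stimulus; test concentration not given here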
# Lefty1 = Lefty1 protein binding to printed compounds – biochemical, small-molecule microarray, 635/667 nm fluorescence, primary screen (AID 1139); conditions: fluorescence 635/667, higher = more signal
# [16] = tested on: wheat germ agglutinin (Triticum aestivum), Alexa647-labelled; assay: Alexa647-WGA lectin binding to printed small molecules – biochemical, small-molecule microarray, 635/667 nm fluorescence, artefact control for SMM control-protein annotation, profiling panel (AID 1140); conditions: WGA-A647 binding, 635 nm fluorescence, higher = more signal;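 note: score merges 667 nm feature emission with signal to noise over triplicate slides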
# [17] = biological target: Luciferin 4-monooxygenase (Photinus pyralis) (UniProt P08659); assay: inhibition of purified Photinus pyralis luciferase – biochemical, luminescence, purified enzyme, 2006 set, primary screen (AID 1141); conditions: purified firefly luciferase, SteadyGlo luminescence, 30 min; higher = more signal, called active from +8 up or from −8 down;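 note: cell-free assay with purified firefly luciferase at 100 ng per well in PBS; test concentration not given here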
# Luciferin 4-monooxygenase (Photinus pyralis), sequence (P08659 whole entry, looked up): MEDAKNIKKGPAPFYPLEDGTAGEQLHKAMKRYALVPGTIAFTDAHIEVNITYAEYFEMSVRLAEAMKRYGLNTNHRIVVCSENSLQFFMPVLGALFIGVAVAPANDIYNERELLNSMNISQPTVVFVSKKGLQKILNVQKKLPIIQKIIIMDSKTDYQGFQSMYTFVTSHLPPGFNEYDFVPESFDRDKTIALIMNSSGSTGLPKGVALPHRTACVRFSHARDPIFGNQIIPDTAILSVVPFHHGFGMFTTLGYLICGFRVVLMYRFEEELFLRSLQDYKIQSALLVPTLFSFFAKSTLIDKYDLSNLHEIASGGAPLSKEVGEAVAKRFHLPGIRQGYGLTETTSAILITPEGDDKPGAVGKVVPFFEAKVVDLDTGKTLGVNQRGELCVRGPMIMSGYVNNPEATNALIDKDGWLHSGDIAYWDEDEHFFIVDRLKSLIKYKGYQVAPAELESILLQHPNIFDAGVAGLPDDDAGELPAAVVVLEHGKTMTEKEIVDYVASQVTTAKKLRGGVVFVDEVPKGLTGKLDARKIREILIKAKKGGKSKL
Compound,composite z-score (Albumin (Bos taurus)),composite Z-score [1],composite z-score [2],composite z-score [3],composite z-score [4],composite z-score [5],composite z-score [6],composite z-score (Sam68 (KHDRBS1)),composite z-score [7],composite z-score [8],composite z-score [9],composite z-score [10],composite z-score [11],composite z-score [12],composite z-score [13],composite z-score [14],z-score [15],composite z-score (Lefty1),composite z-score [16],z-score [17]
C=CCNC(=O)[C@@H]1[C@H]2C(=O)O[C@H](c3ccccc3)[C@H](c3ccccc3)N2[C@H](c2ccc(OCCO)cc2)[C@@]12C(=O)Nc1ccc(C#CC3=CCCCC3)cc12,0.806,0.653 (inactive),0.0493,-0.145,0.512,1.33,0.402,1.3,0.0821,1.14,1.15,1.23,1.08,0.972,1.1,0.582,-1.56,1.11,0.898,-0.806 (inactive)
COC(=O)C[C@H]1O[C@]2(C(=O)N(C)c3ccccc32)[C@@H](C)[C@@H]1[Si](C)(C)c1ccccc1,-0.0967,-0.142 (inactive),0.16,-0.171,0.288,0.198,0.216,0.898,0.816,0.593,0.83,0.941,0.764,0.794,1.05,0.856,0.186,0.966,0.219,1.24 (inactive)
COCCCNC(=O)[C@@]1(Cc2ccccc2I)c2ccccc2C(=O)N(C2CCCCC2)[C@H]1c1ccc(CO)cc1,0.653,0.732 (inactive),-0.0377,-0.112,0.544,2.36,0.386,1.03,-0.415,0.75,0.912,1.02,0.312,0.544,0.926,1.29,0.438,0.812,0.772,0.948 (inactive)
[N-]=[N+]=NCc1ccccc1C[C@@]1(C(N)=O)N=C(c2ccc(OCCCO)cc2)O[C@@H]1c1ccccc1N=[N+]=[N-],0.873,-0.254 (inactive),0.0065,0.0368,0.63,2.8,0.197,0.816,0.0247,1.12,1.16,1.24,0.0254,0.991,0.102,-0.131,0.306,-0.804,0.68,-5.46 (inactive)
C=C(COC)C(=O)CC[C@H](OC(C)=O)c1ccccc1OCCO,-1.63,-0.743 (inactive),-0.0343,-0.115,0.662,0.0092,-0.325,0.176,-0.0471,-0.153,0.342,-0.538,0.253,-0.674,1.26,1.73,0.0429,1.13,-0.368,-1.61 (inactive)
[N-]=[N+]=NCc1ccccc1[C@H]1OC(c2ccc(OCCCO)cc2)=N[C@@]1(Cc1ccccc1N=[N+]=[N-])C(=O)O,0.892,0.59 (inactive),0.297,0.0889,0.63,1.43,0.455,1.33,0.0332,1.14,2.02,1.2,1.03,0.899,1.21,0.134,-0.0184,0.0929,1.23,-4.21 (inactive)
C=CCOC(=O)[C@H]1[C@@H]2C(=O)O[C@@H](c3ccccc3)[C@@H](c3ccccc3)N2[C@@H](c2ccc(OCCOC(=O)[C@H]3C[C@H]4C(=O)NCC(=O)N4[C@H]3c3ccc(O)cc3)cc2)[C@]12C(=O)Nc1ccccc12,-0.501,1.19 (inactive),0.948,-0.0631,0.6,1.67,0.96,1.29,0.815,1.18,1.46,1.22,0.402,0.961,1.44,1.46,-1.62,1.26,0.543,0.207 (inactive)
COC(=O)[C@]1(Cc2ccccc2N=[N+]=[N-])N=C(c2ccc(OCCCO)cc2)O[C@@H]1c1ccccc1CN=[N+]=[N-],-0.836,0.636 (inactive),0.169,-0.0439,0.483,1.36,-0.0388,1.27,0.232,0.844,0.335,1.12,2.02,0.206,1.07,1.38,-0.199,0.182,0.0031,-0.232 (inactive)
CCCCN1CC=CC23O[C@@H]4C=CCCOC(=O)C4[C@H]2C(=O)N(CCO)[C@@H]3C1=O (stereo not given in full),0.0656,-0.535 (inactive),-0.246,-0.109,0.79,-1.36,1.94,-0.33,-0.418,-0.0932,-1.17,-0.513,-0.634,0.213,0.407,1.79,-0.9,-0.614,-0.0481,0.421 (inactive)
CO[C@H]1O[C@H](CO)[C@@H](OC(=O)Nc2ccccc2)[C@@H]2OC(=O)[C@@H](Cc3ccccc3)C/C=C/C[C@H](Cc3ccccc3)C(=O)O[C@@H]12,0.0558,0.547 (inactive),0.106,-0.0486,0.315,0.923,0.79,0.296,-0.0529,-0.216,2.4,0.426,0.348,0.0766,0.661,0.0861,-0.282,0.449,0.95,-0.283 (inactive)
COCCOC(=O)N1C(=O)[C@@]2(c3cc(C#CC4(O)CCCCCC4)ccc31)[C@H](C(N)=O)[C@H]1C(=O)O[C@H](c3ccccc3)[C@H](c3ccccc3)N1[C@@H]2c1ccc(OCCO)cc1,0.736,0.133 (inactive),0.086,-0.118,0.566,2.58,0.412,1.3,-0.0029,1.17,2.19,1.21,0.428,0.95,1.34,0.888,-1.71,0.673,1.11,-1.03 (inactive)
